In paper PMC8769072, “Proteome‐scale mapping of binding sites in the unstructured regions of the human proteome” (Molecular Systems Biology, 2022):

B1: IL16, Q14005 (peptide)
chain: SISSQVSSAVMKSLLA
B2: MAGI2, Q86UL8 (peptide)
chain: PPFTDYRQPPLDYRQP
B3: GNL3, Q9BVP2 (peptide)
chain: EVAFGKEGLWKLLGGF
B4: MARF1, Q9Y4F3 (peptide)
chain: SADLIQFEERPQEPSE
B5: AKNA, Q7Z591 (peptide)
chain: PPAAVYYAPAGPTSAQ
B6: DENND4C, Q5VZ89 (peptide)
chain: PVSSLAEPDLINFMDF
B7: PRPF40B, Q6NWY9 (peptide)
chain: AVPSNASWEQAMKMVV
B8: KIAA0513, O60268 (peptide)
chain: VGSLIDFGPEAPTSSP
B9: OR52I1, Q8NGK6 (peptide)
chain: WSYLMHFLFDHSNLGS
B10: PIK3C2B, O00750 (peptide)
chain: SLISWDEPGVDFYSKP
B11: PERM1, Q5SV97 (peptide)
chain: AWKTALLANVGTISAI
B12: TTN, Q8WZ42 (peptide)
chain: KEPPAKVPEVPKKIVV
B13: GTSE1, Q9NYZ3 (peptide)
chain: LPLIDFADTPEAHVAV
B14: ACY1, Q03154 (peptide)
chain: WQRLQSNPHLKEGSVT
B15: RAB11FIP2, Q7L804 (peptide)
chain: MMLSEQAQKWFPTHVQ
B16: CD3E, P07766 (peptide)
chain: GTHWRVLGLALLSVGV
B17: TMEM94, Q12767 (peptide)
chain: GLLLMEEEGHSDLISF
B18: MAU2, Q9Y6X3 (peptide)
chain: EHNLITWTDGPPPVQF
B19: DISP2, A7MBM2 (peptide)
chain: LWLALRETVYDPSLPA
B20: MITF, O75030 (peptide)
chain: ANTLPVSGNLIDLYGN
B21: AP2A1, O95782 (peptide)
chain: AQDFFQRWKQLSLPQQ
B22: ANXA7, P20073 (peptide)
chain: PPSQSYGGGPAQVPLP
B23: ZNF462, Q96JM2 (peptide)
chain: TNLPDVPNKSAPSPTS
B24: PDCD1, Q15116 (peptide)
chain: MQIPQAPWPVVWAVLQ
B25: MAML3, Q96JK9 (peptide)
chain: SNWSPLGPPSSPYGAA
B26: NFKBIE, O00221 (peptide)
chain: VTAGWTWPALRTLSSL
B27: MALL, Q13021 (peptide)
chain: PPATSYAPSDVPSGVA
B28: TTLL6, Q8N841 (peptide)
chain: TNWTLLKSDMNKPHLI
B29: GAREM1, Q9H706 (peptide)
chain: PPVPPKSEAVREEARL
B30: CCDC141, Q6ZP82 (peptide)
chain: GQVQVADLLGINGTGE
B31: SZRD1, Q7Z422 (peptide)
chain: NSTSRPTLPVKSLAQR
B32: TRIM25, Q14258 (peptide)
chain: AREPPADVWTPPARAS
B33: NCKAP5L, Q9HCH0 (peptide)
chain: GGLLHWERLLGGLGGE
B34: PAX1, P15863 (peptide)
chain: SIPRSWPSAHSVSNIL
B35: EIF4G1, Q04637 (peptide)
chain: PTPVLMNQPPQIAPKR
B36: TMX3, Q96JJ7 (peptide)
chain: MAAWKSWTALRLAATV
B37: SRARP, Q8NEQ6 (peptide)
chain: STWGTVKDSLKALSSA
B38: TADA3, O75528 (peptide)
chain: WKTLKERESILKLLDG
B39: ZNF469, Q96JG9 (peptide)
chain: APSLPGKGSGASVALM
B40: BAHD1, Q8TBE0 (peptide)
chain: PPSADYSTPPHRTVPE
B41: FIGN, Q5HY92 (peptide)
chain: LWPVLRSDAFSGLTAL
B42: MFSD9, Q8NBP5 (peptide)
chain: AWSDVVGRRSSLLAAI
B43: EXOSC10, Q01780 (peptide)
chain: EISNRWKLAQVQVQKD
B44: PSD, A5PKW4 (peptide)
chain: PQSPPASMYGSTGSLL
B45: AGAP7P, Q5VUJ5 (peptide)
chain: KWPSLATLAATPISSS
B46: GJB5, O95377 (peptide)
chain: DLLSGDLIFLGSDSHP
B47: SIPA1L1, O43166 (peptide)
chain: DWSNLVDAAKAYEVQR
B48: IL17RD, Q8NFM7 (peptide)
chain: PALPSKLLSSGSAKAD
B49: TEX14, Q8IWB6 (peptide)
chain: GPPSLNYIPPVLQLSG
B50: HSH2D, Q96JZ2 (peptide)
chain: DRSWHQMVVRALSSQE
B51: USP53, Q70EK8 (peptide)
chain: NLPPPLPPKKYAITSV
B52: MAP2K4, P45985 (peptide)
chain: PYPKWNSVFDQLTQVV
B53: KRT4, P19013 (peptide)
chain: WNLLQQQTTTTSSKNL
B54: INO80E, Q8NBZ0 (peptide)
chain: MAVGPPDAPVGGPLTF
B55: CEBPB, P17676 (peptide)
chain: DAKAPPTAAYAGAAPA
B56: ZKSCAN5, Q9Y2L8 (peptide)
chain: QVPSLPLKDSQELTAS
B57: ATP8B3, O60423 (peptide)
chain: SFWLFRVSPTTFPFLY
B58: SPATA31A6, Q5VVP1 (peptide)
chain: WPLLRKQLEGRLALPS
B59: DOCK4, Q8N1I0 (peptide)
chain: LSIPVTSEPPALPPKP
B60: NSUN7, Q8NE18 (peptide)
chain: LSETVTKPPLPQKNTA
B61: KMT2A, Q03164 (peptide)
chain: AWKSLTDKVQEARSNA
B62: MAP4K5, Q9Y4K4 (peptide)
chain: PPPLPPKPRISSYPED

What follows are binders tested against CALM1 2-149, P0DP23.

Selected by phage display, active:
B1 confidence 2, B3 confidence 2, B7 confidence 2, B11 confidence 2, B14 confidence 2, B15 confidence 2, B16 confidence 3, B19 confidence 3, B21 confidence 2, B26 confidence 2, B28 confidence 2, B33 confidence 2, B34 confidence 2, B36 confidence 2, B37 confidence 2, B38 confidence 3, B41 confidence 3, B42 confidence 2, B43 confidence 2, B45 confidence 3, B47 confidence 3, B50 confidence 2, B52 confidence 3, B53 confidence 3, B57 confidence 2, B58 confidence 2, B61 confidence 2

What follows are binders tested against CEP55 160-217, Q53EZ4.
CEP55 160-217, Q53EZ4, sequence (Q53EZ4 160-217): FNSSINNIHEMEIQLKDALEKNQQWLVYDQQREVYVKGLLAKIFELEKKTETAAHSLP

Selected by phage display, active:
B2 confidence 3, B5 confidence 3, B9 confidence 2, B22 confidence 2, B25 confidence 2, B27 confidence 2, B32 confidence 2, B40 confidence 3, B44 confidence 2, B49 confidence 2, B54 confidence 2, B55 confidence 4

The binders below were run against CLTC 1-364, Q00610.
CLTC 1-364, Q00610, sequence (Q00610 1-364): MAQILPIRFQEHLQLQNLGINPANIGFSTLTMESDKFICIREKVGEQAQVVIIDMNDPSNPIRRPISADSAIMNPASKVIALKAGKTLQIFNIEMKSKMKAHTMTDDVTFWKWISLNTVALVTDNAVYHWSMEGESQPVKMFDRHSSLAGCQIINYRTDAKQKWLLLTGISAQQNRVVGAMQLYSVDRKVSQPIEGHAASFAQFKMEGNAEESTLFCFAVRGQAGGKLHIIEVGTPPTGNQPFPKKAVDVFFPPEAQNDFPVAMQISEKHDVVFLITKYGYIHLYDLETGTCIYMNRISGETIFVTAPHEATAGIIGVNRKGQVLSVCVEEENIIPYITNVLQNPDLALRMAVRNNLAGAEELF

Selected by phage display, active:
B4 confidence 3, B6 confidence 2, B8 confidence 3, B10 confidence 4, B13 confidence 3, B17 confidence 4, B18 confidence 4, B20 confidence 3, B30 confidence 2, B46 confidence 3

Each binder was assayed against CRK 124-198, P46108.
CRK 124-198, P46108, sequence (P46108 124-198): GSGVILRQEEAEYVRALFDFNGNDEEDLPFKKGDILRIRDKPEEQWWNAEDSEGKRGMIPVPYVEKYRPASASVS

Selected by phage display, active:
B12 confidence 3, B23 confidence 2, B29 confidence 4, B31 confidence 2, B35 confidence 3, B39 confidence 3, B48 confidence 3, B51 confidence 2, B56 confidence 4, B59 confidence 2, B60 confidence 3, B62 confidence 2

The binders below were run against AP2B1 700-937, P63010.
AP2B1 700-937, P63010, sequence (P63010 700-937): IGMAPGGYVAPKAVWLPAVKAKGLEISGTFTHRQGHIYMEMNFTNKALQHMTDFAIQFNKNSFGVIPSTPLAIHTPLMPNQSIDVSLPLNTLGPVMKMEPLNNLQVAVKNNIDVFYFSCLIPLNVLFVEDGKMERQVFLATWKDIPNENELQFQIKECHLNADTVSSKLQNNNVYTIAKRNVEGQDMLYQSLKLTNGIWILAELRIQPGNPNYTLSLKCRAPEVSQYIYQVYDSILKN

Selected by phage display, active:
B24 confidence 4
